In the library only some 2.4% were active in any assay of this set; here they are far more common.
zVAD death inh – L929 zVAD cell death inhibition | viability rescue, % at 10 µM | AID 1377 | hit rate 0.38% among 220,000 | L929 zVAD necroptosis rescue, ATP luminescence, 24 h; with zVAD 60 µM;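 active = activation, scaled between plate controls, above about 75%, limit read from the data; inactive = activation under that limit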;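 note: 0% = zVAD with DMSO and 100% = DMSO alone without zVAD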
MCL1-BIM inh – inhibitors of human MCL1 binding to BIM-BH3 peptide; inhibition, % at 10.9 µM; hit rate 0.68% among 320,000; Q07820; AID 2057; GST-MCL1 / FITC-Bim-BH3 fluorescence polarization;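 active = inhibition above the mean inhibition of all tested compounds plus 3 SD, set per campaign, cut at about 40% in these data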;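 note: 0% = DMSO wells and 100% = unlabeled Bim-BH3 peptide control; higher means more loss of mP so more displacement of Bim peptide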
Target sequence (Q07820 whole entry, looked up): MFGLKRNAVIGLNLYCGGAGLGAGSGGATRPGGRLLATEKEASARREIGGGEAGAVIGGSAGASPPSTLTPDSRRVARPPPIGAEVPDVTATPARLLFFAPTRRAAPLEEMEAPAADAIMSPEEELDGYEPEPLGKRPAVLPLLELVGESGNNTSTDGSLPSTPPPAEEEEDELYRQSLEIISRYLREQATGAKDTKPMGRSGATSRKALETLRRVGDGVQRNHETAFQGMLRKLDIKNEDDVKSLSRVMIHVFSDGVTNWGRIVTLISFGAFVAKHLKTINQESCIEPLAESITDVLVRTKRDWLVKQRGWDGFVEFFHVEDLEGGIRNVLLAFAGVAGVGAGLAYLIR
Mcl1 Noxa PPI – Mcl-1/Noxa interaction inhibition | Q07820 | TR-FRET Mcl-1/Noxa peptide binding, 2 h | inhibition, % at 21.7 µM | hit rate 1.5% among 220,000;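 active = compounds that cut the protein-peptide binding signal by more than 50% relative to plate controls in a single-dose test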;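 note: His-tagged Mcl-1 with rhodamine Noxa BH3 peptide and terbium anti-His antibody; 0% = Mcl-1 plus Noxa peptide wells and 100% = peptide-only wells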
TNF necrop inh – TNF-alpha cell death inhibition in Jurkat FADD-/- cells. Jurkat FADD-/- TNF necroptosis rescue, ATP luminescence, 24 h; 0 = TNF only, 100 = no-TNF cells. activation (protection from cell death), % at 10 µM. hit rate 0.068% among 220,000. AID 463075;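 active = activation, meaning protection from cell death, of at least 50% relative to plate controls; inactive = activation below 50%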;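 note: necroptosis triggered by 40 ng/mL TNF-alpha added together with compound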
Mcl-1 Bim block – human Bim-Mcl-1 interaction inhibition. Q07820. Bead-based flow cytometry, Bim peptide-Mcl-1 binding. inhibition, % at 10 µM. hit rate 0.1% among 190,000; in the data active = inhibition above about 40%;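 note: 0% = no compound tracer wells and 100% = peptide blocker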
Mcl1 Bid PPI – disrupts binding of human Mcl-1 to Bid peptide. Q07820. TR-FRET Mcl-1/Bid-Dy647 peptide binding, 1536-well. inhibition, % at 21.7 µM. hit rate 0.97% among 220,000. AID 1021;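 active = compounds that cut the binding signal by more than half at the single screening dose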;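 note: His-tagged Mcl-1 with europium anti-His antibody binding Bid BH3 peptide; 0% = Mcl-1 plus peptide wells and 100% = peptide-only wells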
Starred values were filed as active, the others as inactive; · = not tested or not shown.

SMILES	zVAD death inh	MCL1-BIM inh	Mcl1 Noxa PPI	TNF necrop inh	Mcl-1 Bim block	Mcl1 Bid PPI
O=C(O)c1c2c(nc3ccccc13)/C(=C/c1cccc([N+](=O)[O-])c1)CCC2	·	8	·	·	·	·
CCOc1ccc(C(=O)Nc2ccc(-c3nc4ccccc4[nH]3)cc2)cc1[N+](=O)[O-]	2	-2	58*	4	-7	55*
Cc1csc(NC(=O)c2ccccc2)n1	·	2	·	·	·	·
CCn1c(SCC(=O)Nc2ccc(-c3nc4ccc(C)cc4s3)cc2)nnc1-c1ccccc1	·	-1	66*	-1	-5	66*
COc1cc(NC(=O)COC(=O)Cc2ccc(-c3ccccc3)cc2)cc(OC)c1	1	6	6	2	0	-24
CCC(=O)N1c2ccc(S(=O)(=O)N3CCN(c4ccc([N+](=O)[O-])cc4)CC3)cc2CC1C (stereo not drawn)	·	0	·	·	·	·
O=C(CCn1nc(-c2ccccc2)c2ccccc2c1=O)Nc1cccnc1	-1	6	-6	0	-1	-21
CC1CCc2nn(CC(=O)Nc3ccc(F)cc3F)cc2C1 (stereo not drawn)	0	5	-1	0	-4	-5
CCN1CCN(C(c2ccc(C(F)(F)F)cc2)c2ccc3cccnc3c2O)CC1 (stereo not drawn)	·	39	·	·	·	·
CC1N(C)c2cccc3cccc(c23)N1C	1	7	63*	0	11	-11
CCOc1ccccc1-c1c2cc(O)c(=O)cc-2oc2cc(O)c(O)cc12	3	·	59*	-2	1	-25
COc1ccc(CCNC(=O)C23CCC(C)(C(=O)O2)C3(C)C)cc1OC (stereo not drawn)	0	-4	2	2	2	-14
Cc1ccc2nc(/C(C#N)=C\c3ccc(Oc4ccc(C(F)(F)F)cc4[N+](=O)[O-])cc3)[nH]c2c1	-1	-12	51*	0	-3	-28
Fc1ccc(Cn2nnnc2C(c2ccc(Cl)cc2)N2CCSCC2)cc1 (stereo not drawn)	0	8	11	-1	43*	14
O=C(CCCN1C(=O)c2ccccc2C1=O)NCCCn1ccnc1	2	3	19	0	-1	82*
Cc1csc(N/N=C/c2ccc(O)c([N+](=O)[O-])c2)n1	0	28	55*	12	-1	-70
CCn1c2ccccc2c2cc(NC(=O)C(C)OC(=O)c3ccc(NC(=O)CC#N)cc3)ccc21 (stereo not drawn)	·	-5	·	·	·	·
C=CCOc1ccc(/C=C/C(=O)OCC(=O)NCc2cccs2)cc1	·	-8	·	·	·	·
CCCSc1nc(C)nc2c1c(=O)n(C)c(=O)n2C	0	·	-4	-1	-1	88*
COc1ccc(NC(=O)CSc2nc3ccccc3nc2N2CCCC2)c(OC)c1	·	1	·	·	·	·
C#CCOCCOCCOCCNc1nc(N2CCN(C(=O)[C@H](C)n3cc(CCCN=C(N)N)nn3)CC2)nc(N2CCN(C(=O)[C@H](CCCCN)n3cc(CCCC)nn3)CC2)n1	6	·	40	3	-1	72*
O=C(/C=C/N1CCOCC1)c1coc2ccccc12	3	-22	-3	-1	-1	71*
Clc1ccc(OCCCn2cncn2)cc1Cl	0	1	27	0	-1	56*
Cc1nc2sc3c(c2c(=O)[nH]1)CCC3	3	7	-12	3	1	-37
O=C(Nc1ccccc1)Nc1cccc2nsnc12	0	6	-4	-8	0	2
SMILES	zVAD death inh	MCL1-BIM inh	Mcl1 Noxa PPI	TNF necrop inh	Mcl-1 Bim block	Mcl1 Bid PPI
CCOC(=O)c1sc(N)nc1-c1ccccc1	0	5	5	4	1	-5
Cc1c2cnn(CC(=O)Nc3c(F)c(F)cc(F)c3F)c(=O)c2c(C)n1Cc1ccccc1F	2	41*	49	0	-6	-57
CCN(C(=O)COC(=O)c1cc(-c2cccs2)nc2ccccc12)C1CCS(=O)(=O)C1 (stereo not drawn)	2	5	2	1	0	-24
Cc1cccc(NC(c2ccc(C)s2)c2ccc3ccc(C)nc3c2O)n1 (stereo not drawn)	17	23	67*	3	-4	7
CCn1cc(/C=C/C(=O)Nc2ccn(Cc3c(F)c(F)cc(F)c3F)n2)cn1	1	11	54*	78*	-8	7
CC(=O)N[C@@H](Cc1c[nH]c2ccccc12)C(=O)NCc1ccccc1	·	-3	·	·	·	·
Cc1ccc(NC(=O)CSc2nnc(-c3ccco3)c(-c3ccco3)n2)cc1	1	33	90*	-8	2	2
CCCCn1c(=O)[nH]c(=O)c2c1nc(-c1ccc(-c3ccccc3Br)o1)n2CC	0	5	55*	-2	-3	-6
CN(C)c1ccc(NC(=O)c2cn(-c3ccccc3)nc2-c2cccs2)cc1	0	8	77*	2	-4	28
CCOC(=O)C1=C(Cc2ccc(OC)cc2)C(=O)c2ccccc2C1=O	-1	·	37	-21	0	1
C/C=C(\C)CN1CCC(Oc2cc(C(=O)NC3CC3)ccc2OC)CC1	·	5	·	·	·	·
Cn1c(=O)c(NC2CCCCC2)c2c3c(cccc31)C(=O)c1ccccc1-2	0	·	-28	2	3	-9
O=C(NC1CCCCC1)c1ccc2c(c1)S(=O)(=O)c1ccccc1C2=O	·	-10	·	·	·	·
C#CCOCCOCCOCCNc1nc(N2CCN(C(=O)[C@H](CCCCN)n3cc(C(N)CC(C)C)nn3)CC2)nc(N2CCN(C(=O)[C@H](CCC(=O)O)n3cc(C(N)[C@H](C)CC)nn3)CC2)n1 (stereo partly drawn)	0	3	37	1	-2	82*
COc1ccccc1-c1nc(SCC(=O)NCC2CCCO2)c2c(=O)n(C)c(=O)n(C)c2n1 (stereo not drawn)	1	6	2	1	-3	-3
COc1ccc(Cl)cc1-n1c(C)cc(C=O)c1C	1	-10	6	-1	44*	-9
O=C1c2ccccc2C(=O)N1CN(C(=O)COc1ccc(Cl)cc1Cl)c1cccc(F)c1	0	-3	6	2	92*	-13
CCOc1ccccc1C1CC(=O)NC(SCC)=C1C#N (stereo not drawn)	0	5	-4	-1	0	-14
CCCOc1ccc(CNC(=O)Cc2cccs2)cc1	·	0	·	·	·	·
CC(C)OCCCNC(=O)c1c(N)n(/N=C/c2cccs2)c2nc3ccccc3nc12	16	-10	32	-10	-4	61*
O=S(=O)(c1ccc2nc(-c3ccco3)c(-c3ccco3)nc2c1)N1CCOCC1	0	26	90*	-6	8	25
Cc1cccn2c(=O)c3cc(C(N)=S)c(=N)n(CCCN4CCOCC4)c3nc12	5	34	40	-2	0	58*
O=C(O)c1ccc(N2C(=O)CCCC2=O)cc1	0	1	59*	-1	·	-28
O=C(O)c1cc(S(=O)(=O)O)ccc1O	0	1	40	-1	0	56*
COc1ccc(C(=O)CSc2nnc(-c3ccco3)c(-c3ccco3)n2)cc1	0	·	90*	-3	1	54*
CC(=O)Nc1ccc(/C=N/NC(=S)NC(C)C)cc1	7	13	53*	6	-1	6
CC1(C)Cc2c(sc3ncn(N)c(=N)c23)CO1	0	9	11	-2	-1	-61
COc1ccc(OC)c2nc(-c3cccnc3)ccc12	·	0	·	·	·	·

Screens as filed in PubChem.
